According to PubChem BioAssay AID1159580 (chemical genetic matrix, 2015):
The whole screen tested about 5,500 compounds, of which about 2,000 (36%) were called active. Another 18% or so got no clear call; they are omitted. Cut-off read from the data, not from the text of the source: active = normalized growth mostly below about 0.91 (no sharp cut-off); inconclusive = no clear call, values can overlap the other calls; inactive = mostly above about 0.92. The list shows a part of the results.

Assay: chemical genetic growth profiling, strain panel (AID 1159580);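 note: tested at 20 µM; growth read once vehicle control cultures reached saturation at 30 °C; 1 = growth at the plate median or of vehicle wells; lower values mean less growth of the strain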
Conditions: growth OD

Measured: normalized growth

CC1=CCc2c(cc3oc(C)cc(=O)c3c2O)OC1
inactive: S. cerevisiae deletion strains, locus YJR075W, strain HOC1, stronger effect = lower value 0.926 | S. cerevisiae deletion strains, locus YKL009W, strain mrt4, stronger effect = lower value 0.912 | S. cerevisiae deletion strains, locus YKL068W, stronger effect = lower value 0.974 | S. cerevisiae deletion strains, locus YKL160W, strain elf1, stronger effect = lower value 0.978 | S. cerevisiae deletion strains, locus YKR026C, strain gcn3, stronger effect = lower value 0.951 | S. cerevisiae deletion strains, locus YKR091W, strain srl3, stronger effect = lower value 0.977 | S. cerevisiae deletion strains, locus YLL001W, strain dnm1, stronger effect = lower value 0.968 | S. cerevisiae deletion strains, locus YLL026W, stronger effect = lower value 0.97 | S. cerevisiae deletion strains, locus YLL041C, strain sdh2, stronger effect = lower value 0.972 | S. cerevisiae deletion strains, locus YLR027C, strain aat2, stronger effect = lower value 0.984 | S. cerevisiae deletion strains, locus YLR039C, strain RIC1, stronger effect = lower value 0.766 | S. cerevisiae deletion strains, locus YLR058C, strain SHM2, stronger effect = lower value 0.923 | S. cerevisiae deletion strains, locus YLR102C, strain apc9, stronger effect = lower value 0.97 | S. cerevisiae deletion strains, locus YLR113W, strain HOG1, stronger effect = lower value 0.931 | S. cerevisiae deletion strains, locus YLR221C, strain rsa3, stronger effect = lower value 0.944 | S. cerevisiae deletion strains, locus YLR258W, strain gsy2, stronger effect = lower value 0.95 | S. cerevisiae deletion strains, locus YLR262C, strain YPT6 (second series), stronger effect = lower value 0.883 | S. cerevisiae deletion strains, locus YLR262C, strain YPT6, stronger effect = lower value 0.772 | S. cerevisiae deletion strains, locus YLR320W, strain mms22, stronger effect = lower value 0.932 | S. cerevisiae deletion strains, locus YLR330W, strain CHS5, stronger effect = lower value 0.944 | S. cerevisiae deletion strains, locus YLR342W, strain FKS1, stronger effect = lower value 1 | S. cerevisiae deletion strains, locus YLR357W, strain rsc2, stronger effect = lower value 1.01 | S. cerevisiae deletion strains, locus YLR370C, strain arc18, stronger effect = lower value 0.998 | S. cerevisiae deletion strains, locus YLR371W, strain rom2, stronger effect = lower value 0.916 | S. cerevisiae deletion strains, locus YLR384C, strain iki3, stronger effect = lower value 0.988 | S. cerevisiae deletion strains, locus YML016C, strain PPZ1, stronger effect = lower value 0.953 | S. cerevisiae deletion strains, locus YML032C, strain rad52, stronger effect = lower value 0.917 | S. cerevisiae deletion strains, locus YML120C, strain ndi1, stronger effect = lower value 0.957 | S. cerevisiae deletion strains, locus YML124C, strain tub3, stronger effect = lower value 0.966 | S. cerevisiae deletion strains, locus YMR058W, strain fet3, stronger effect = lower value 0.936 | S. cerevisiae deletion strains, locus YMR078C, strain ctf18, stronger effect = lower value 0.956 | S. cerevisiae deletion strains, locus YMR125W, strain sto1, stronger effect = lower value 0.975 | S. cerevisiae deletion strains, locus YMR129W, stronger effect = lower value 0.967 | S. cerevisiae deletion strains, locus YMR205C, strain PFK2, stronger effect = lower value 0.971 | S. cerevisiae deletion strains, locus YMR231W, strain pep5, stronger effect = lower value 0.998 | S. cerevisiae deletion strains, locus YMR307W, strain GAS1, stronger effect = lower value 0.733 | S. cerevisiae deletion strains, locus YNL071W, strain lat1, stronger effect = lower value 0.979 | S. cerevisiae deletion strains, locus YNL128W, strain TEP1, stronger effect = lower value 0.881 | S. cerevisiae deletion strains, locus YNL183C, strain NPR1, stronger effect = lower value 0.92 | S. cerevisiae deletion strains, locus YNL209W, strain ssb2, stronger effect = lower value 1.01 | S. cerevisiae deletion strains, locus YNL248C, strain rpa49, stronger effect = lower value 0.971 | S. cerevisiae deletion strains, locus YNL250W, strain rad50, stronger effect = lower value 0.971 | S. cerevisiae deletion strains, locus YNL271C, strain bni1, stronger effect = lower value 0.959 | S. cerevisiae deletion strains, locus YNL298W, strain CLA4, stronger effect = lower value 0.925 | S. cerevisiae deletion strains, locus YNL322C, strain KRE1 (second series), stronger effect = lower value 0.984 | S. cerevisiae deletion strains, locus YNL322C, strain KRE1, stronger effect = lower value 0.94 | S. cerevisiae deletion strains, locus YNR049C, strain mso1, stronger effect = lower value 0.981 | S. cerevisiae deletion strains, locus YNR052C, strain pop2, stronger effect = lower value 0.973 | S. cerevisiae deletion strains, locus YOL006C, strain TOP1, stronger effect = lower value 0.554 | S. cerevisiae deletion strains, locus YOL012C, strain htz1 1.55 | S. cerevisiae deletion strains, locus YOR001W, strain rrp6, stronger effect = lower value 0.969 | S. cerevisiae deletion strains, locus YOR061W, strain CKA2, stronger effect = lower value 0.972 | S. cerevisiae deletion strains, locus YOR069W, strain VPS5, stronger effect = lower value 0.973 | S. cerevisiae deletion strains, locus YOR070C, strain gyp1, stronger effect = lower value 0.965 | S. cerevisiae deletion strains, locus YOR080W, strain dia2, stronger effect = lower value 0.986 | S. cerevisiae deletion strains, locus YOR083W, strain WHI5, stronger effect = lower value 0.951 | S. cerevisiae deletion strains, locus YOR106W, strain vam3, stronger effect = lower value 0.945 | S. cerevisiae deletion strains, locus YOR136W, strain idh2, stronger effect = lower value 0.963 | S. cerevisiae deletion strains, locus YOR144C, strain elg1, stronger effect = lower value 0.979 | S. cerevisiae deletion strains, locus YOR231W, strain MKK1, stronger effect = lower value 0.958 | S. cerevisiae deletion strains, locus YOR265W, strain rbl2, stronger effect = lower value 0.983 | S. cerevisiae deletion strains, locus YOR290C, strain snf2, stronger effect = lower value 0.979 | S. cerevisiae deletion strains, locus YOR316C, strain cot1, stronger effect = lower value 0.974 | S. cerevisiae deletion strains, locus YPL051W, strain arl3, stronger effect = lower value 0.976 | S. cerevisiae deletion strains, locus YPL078C, strain atp4, stronger effect = lower value 0.926 | S. cerevisiae deletion strains, locus YPL106C, strain sse1, stronger effect = lower value 0.952 | S. cerevisiae deletion strains, locus YPL240C, strain hsp82, stronger effect = lower value 0.97 | S. cerevisiae deletion strains, locus YPL241C, strain CIN2, stronger effect = lower value 0.973 | S. cerevisiae deletion strains, locus YPL256C, strain CLN2, stronger effect = lower value 0.99 | S. cerevisiae deletion strains, locus YPR119W, strain clb2, stronger effect = lower value 0.956 | S. cerevisiae deletion strains, locus YPR141C, strain kar3, stronger effect = lower value 0.972 | S. cerevisiae deletion strains, locus YPR163C, strain tif3, stronger effect = lower value 0.921 | S. cerevisiae deletion strains, locus YPR167C, strain met16, stronger effect = lower value 0.963
active: S. cerevisiae deletion strains, locus YKL085W, strain MDH1 (second series), stronger effect = lower value 0.903 | S. cerevisiae deletion strains, locus YKL085W, strain MDH1, stronger effect = lower value 0.903 | S. cerevisiae deletion strains, locus YKL190W, strain CNB1, stronger effect = lower value 0.902 | S. cerevisiae deletion strains, locus YKR001C, strain vps1, stronger effect = lower value 0.759 | S. cerevisiae deletion strains, locus YLR268W, strain sec22, stronger effect = lower value 0.869 | S. cerevisiae deletion strains, locus YLR342W, strain FKS1 (second series), stronger effect = lower value 0.792 | S. cerevisiae deletion strains, locus YLR418C, strain cdc73, stronger effect = lower value 0.639 | S. cerevisiae deletion strains, locus YMR223W, strain ubp8, stronger effect = lower value 0.902 | S. cerevisiae deletion strains, locus YMR263W, strain SAP30, stronger effect = lower value 0.865 | S. cerevisiae deletion strains, locus YNL067W, strain RPL9B, stronger effect = lower value 0.844 | S. cerevisiae deletion strains, locus YNL153C, strain GIM3, stronger effect = lower value 0.858 | S. cerevisiae deletion strains, locus YNL233W, strain BNI4, stronger effect = lower value 0.807 | S. cerevisiae deletion strains, locus YNL307C, strain MCK1, stronger effect = lower value 0.651 | S. cerevisiae deletion strains, locus YOL147C, strain pex11, stronger effect = lower value 0.922 | S. cerevisiae deletion strains, locus YOR184W, strain ser1, stronger effect = lower value 0.782 | S. cerevisiae deletion strains, locus YOR270C, strain vph1, stronger effect = lower value 0.683 | S. cerevisiae deletion strains, locus YPL055C, strain LGE1, stronger effect = lower value 0.716 | S. cerevisiae deletion strains, strain wtn01, stronger effect = lower value 0.843 | S. cerevisiae strains, strain wild type, stronger effect = lower value 0.878
